Values joined by “and” are separate entries in the source; they are usually repeats but may differ in a detail not shown here. Identical values can stand only once. Some structures have more than one record in an assay (separate samples or runs), and their calls can disagree. Active and inactive are the calls of the source. The calls were made as follows: active = hit-call score of the fitted dose curve at least 0.9, where 1 is the maximum; inactive = score below 0.9.
What was measured:
[1] = read-out: Matrix Metallopeptidase 9 (MMP9), MMP9 (gene 4318); test: BSK_BE3C_MMP9: BioMAP Diversity Plus: BE3C Assay for Matrix Metallopeptidase 9 (MMP9) Biomarker Activity (AID 2284283); details: primary human bronchial epithelial cells
Summary of the method: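 BE3C, human bronchial epithelial primary cells; 24 h post-dose; MMP-9 by ELISA; positive fit vs DMSO; SRB (0.1%, TCA-fixed, 560 nm) parallel cytotox.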

[2] = read-out: Plasminogen activator inhibitor-1 (PAI1), SERPINE1 (gene 5054); test: BSK_CASM3C_PAI1: BioMAP Diversity Plus: CASM3C Assay for Plasminogen activator inhibitor-1 (PAI1) Biomarker Activity (AID 2284284); details: primary human coronary artery smooth muscle cells;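 also: PAI-1 protein level measured by ELISA 24 h after dosing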
[3] = read-out: Monocyte Chemoattractant Protein-1 (MCP1), CCL2 (gene 6347); test: BSK_hDFCGF_MCP1: BioMAP Diversity Plus: hDFCGF Assay for Monocyte Chemoattractant Protein-1 (MCP1) Biomarker Activity (AID 2284285); details: primary human foreskin fibroblasts
Summary of the method: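 Human foreskin fibroblasts (hDFCGF system) were exposed to compound and secreted MCP-1 was measured by ELISA after 24 hours. Activity was fitted relative to DMSO. Cytotoxicity was checked by SRB total-protein staining in parallel cultures.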

[4] = read-out: Intercellular Adhesion Molecule 1 (ICAM1), ICAM1 (gene 3383); test: BSK_hDFCGF_ICAM1: BioMAP Diversity Plus: hDFCGF Assay for Intercellular Adhesion Molecule 1 (ICAM1) Biomarker Activity (AID 2284287); details: primary human foreskin fibroblasts
Summary of the method: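 Primary human foreskin fibroblasts (hDFCGF system) dosed with chemical; ICAM-1 quantified by ELISA at 24 h relative to DMSO. Parallel SRB total-protein staining to assess overt cytotoxicity.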

CD40, CD40 (gene 958) = test: BSK_IMphg_CD40: BioMAP Diversity Plus: IMphg Assay for CD40 Biomarker Activity (AID 2284288); details: primary human endothelial cells with macrophages
Summary of the method: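 Venular endothelial cells co-cultured with macrophages (human primary), CD40 measured by ELISA 24 h after dosing. Positive-direction fit vs DMSO baseline; cytotoxicity tracked by SRB total-protein staining in parallel cultures.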

[5] = read-out: TIMP metallopeptidase inhibitor 2 (TIMP2), TIMP2 (gene 7077); test: BSK_hDFCGF_TIMP2: BioMAP Diversity Plus: hDFCGF Assay for TIMP metallopeptidase inhibitor 2 (TIMP2) Biomarker Activity (AID 2284289); details: primary human foreskin fibroblasts
Summary of the method: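 Primary human foreskin fibroblasts in the hDFCGF system, dosed for 24 h; TIMP-2 level measured by ELISA, fitted in the positive direction against DMSO; cytotoxicity checked in parallel by sulforhodamine B total protein staining.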

[6] = read-out: Interleukin-1 alpha (IL1a), IL1A (gene 3552); test: BSK_IMphg_IL1a: BioMAP Diversity Plus: IMphg Assay for Interleukin-1 alpha (IL1a) Biomarker Activity (AID 2284290); details: primary human endothelial cells with macrophages
Summary of the method: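 Human venular endothelial cells co-cultured with macrophages, IMphg system. IL-1α is measured by ELISA 24 h after dosing and fitted in the positive direction against DMSO. Cytotoxicity is assessed by SRB staining of parallel cultures.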

[7] = read-out: E-selectin (Homo sapiens) (UniProt P16581); test: BSK_IMphg_ESelectin: BioMAP Diversity Plus: IMphg Assay for Eselectin Biomarker Activity (AID 2284291); details: primary human endothelial cells with macrophages
Summary of the method: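 Human venular endothelial cell–macrophage co-culture, E-selectin measured by ELISA 24 h after chemical dosing. Signal fitted in the positive direction against DMSO as negative control and baseline.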

[8] = BSK_IMphg_SRB: Viability Assessment in the BioMAP Diversity Plus: IMphg Assay (AID 2284292); details: primary human endothelial cells with macrophages;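 also: measured one day after compound addition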
Summary of the method: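 Human venular endothelial cells with macrophages, 24 h after chemical dosing; total protein by 0.1% SRB staining after 10% TCA fixation, read at 560 nm. Positive-direction fitting versus DMSO baseline.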

[9] = read-out: Macrophage colony-stimulating factor (MCSF), CSF1 (gene 1435); test: BSK_IMphg_MCSF: BioMAP Diversity Plus: IMphg Assay for Macrophage colony-stimulating factor (MCSF) Biomarker Activity (AID 2284293); details: primary human endothelial cells with macrophages
Summary of the method: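 Co-culture of human venular endothelial cells and macrophages, 24 hours of chemical exposure. M-CSF quantified by ELISA, with parallel SRB total-protein staining for cytotoxicity; activity fitted relative to DMSO.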

Chain of E-selectin (Homo sapiens) (P16581 whole entry, looked up): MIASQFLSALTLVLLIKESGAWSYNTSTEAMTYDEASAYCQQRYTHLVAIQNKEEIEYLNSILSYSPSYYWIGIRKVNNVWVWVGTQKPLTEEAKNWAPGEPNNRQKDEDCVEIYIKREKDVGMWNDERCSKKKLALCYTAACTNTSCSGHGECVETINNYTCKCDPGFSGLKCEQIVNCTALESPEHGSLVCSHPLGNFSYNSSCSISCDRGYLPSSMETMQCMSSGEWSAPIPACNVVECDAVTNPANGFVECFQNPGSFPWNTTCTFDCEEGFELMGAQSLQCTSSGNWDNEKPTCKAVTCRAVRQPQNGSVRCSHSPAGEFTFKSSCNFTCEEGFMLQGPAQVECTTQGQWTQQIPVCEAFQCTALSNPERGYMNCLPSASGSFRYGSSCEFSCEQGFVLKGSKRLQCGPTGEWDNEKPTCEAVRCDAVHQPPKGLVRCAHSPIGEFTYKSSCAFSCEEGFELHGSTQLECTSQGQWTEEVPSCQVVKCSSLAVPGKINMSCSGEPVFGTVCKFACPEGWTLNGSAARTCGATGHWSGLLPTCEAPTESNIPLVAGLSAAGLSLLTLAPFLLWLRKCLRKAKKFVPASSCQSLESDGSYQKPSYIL

With `CN(CCO)S(=O)(=O)C(F)(F)C(F)(F)C(F)(F)C(F)(F)C(F)(F)C(F)(F)C(F)(F)C(F)(F)F` the outcome [1] was “inactive”, the outcome [2] was “inactive” and the AC50 [3] was 74.2 nM (active). The outcome [3] was “inactive”, the outcome [4] was “inactive” and the outcome (CD40, CD40 (gene 958)) was “inactive”. For the same molecule, the AC50 [5] was 30.1 nM (active) and 23.8 nM (active), the outcome [6] was “inactive” and the outcome [7] was “inactive”. For the same molecule, the outcome [8] was “inactive” and the outcome [9] was “inactive”.

With `Oc1c(Cl)cc(Cl)cc1Sc1cc(Cl)cc(Cl)c1O` the AC50 [1] was 2.09 µM (active) and 1.25 µM (active), the AC50 [2] was 18.3 µM (active) and the outcome [2] was “inactive”. The AC50 [3] was 2.54 µM (active) and 3.14 µM (active), the AC50 [4] was 2.56 µM (active) and 2.73 µM (active) and the AC50 [5] was 2.33 µM (active) and 1.67 µM (active).

In the case of `CCCCCCCCCCCC`, the AC50 [1] is reported as 9.27 µM (active) and 9.14 µM (active), the outcome [2] is reported as “inactive” and the AC50 [3] is reported as 11.1 µM (active) and 7.93 µM (active). The AC50 [4] was 11.7 µM (active) and 10.3 µM (active) and the AC50 [5] was 12.6 µM (active) and 5.39 µM (active).

With `C=CC(=O)OCCC(F)(F)C(F)(F)C(F)(F)C(F)(F)C(F)(F)C(F)(F)C(F)(F)C(F)(F)F` the outcome [1] was “inactive”, the outcome [2] was “inactive” and the AC50 [3] was 7290 nM (active). For the same molecule, the outcome [3] was “inactive”, the AC50 [4] was 1.19 µM (active) and the outcome [4] was “inactive”. For the same molecule, the outcome (CD40, CD40 (gene 958)) was “inactive”, the outcome [5] was “inactive” and the outcome [6] was “inactive”. The outcome [7] was “inactive”, the outcome [8] was “inactive” and the outcome [9] was “inactive”.

With `O=C(O)CCC(F)(F)C(F)(F)C(F)(F)C(F)(F)C(F)(F)F` the outcome [1] was “inactive”, the outcome [2] was “inactive” and the outcome [3] was “inactive”. For the same molecule, the outcome [4] was “inactive”, the outcome (CD40, CD40 (gene 958)) was “inactive” and the outcome [5] was “inactive”. For the same molecule, the AC50 [6] was 9.45 µM (active), the outcome [6] was “inactive” and the outcome [7] was “inactive”. For the same molecule, the outcome [8] was “inactive” and the outcome [9] was “inactive”.

With `OCC(F)(F)C(F)(F)C(F)(F)C(F)(F)C(F)(F)C(F)(F)C(F)(F)C(F)(F)C(F)(F)C(F)(F)C(F)(F)F` the AC50 [1] was 229 nM (active) and 222 nM (active), the outcome [2] was “inactive” and the outcome [3] was “inactive”. For the same molecule, the outcome [4] was “inactive”, the AC50 (CD40, CD40 (gene 958)) was 1.35 µM (active) and the outcome [5] was “inactive”. For the same molecule, the outcome [6] was “inactive”, the AC50 [7] was 155 nM (active) and 396 nM (active) and the outcome [8] was “inactive”. The outcome [9] was “inactive”.

For `O=C1NS(=O)(=O)c2ccccc21`, the outcome [1] was “inactive”, the outcome [2] was “inactive” and the outcome [3] was “inactive”. For the same molecule, the outcome [4] was “inactive” and the outcome [5] was “inactive”.

In the case of `CN(Cc1cnc2nc(N)nc(N)c2n1)c1ccc(C(=O)N[C@@H](CCC(=O)O)C(=O)O)cc1`, the outcome [1] is reported as “inactive”, the outcome [2] is reported as “inactive” and the AC50 [3] is reported as 607 nM (active). The outcome [3] was “inactive”, the outcome [4] was “inactive” and the outcome (CD40, CD40 (gene 958)) was “inactive”. For the same molecule, the outcome [5] was “inactive”, the outcome [6] was “inactive” and the outcome [7] was “inactive”. The outcome [8] was “inactive” and the outcome [9] was “inactive”.

In the case of `O=C(CC(=O)C(F)(F)C(F)(F)C(F)(F)F)c1cccs1`, the AC50 [1] is reported as 18.5 µM (active), the outcome [2] is reported as “inactive” and the outcome [3] is reported as “inactive”. For the same molecule, the outcome [4] was “inactive”, the outcome (CD40, CD40 (gene 958)) was “inactive” and the AC50 [5] was 7.8 µM (active). For the same molecule, the outcome [5] was “inactive”, the AC50 [6] was 47.6 µM (active) and the outcome [6] was “inactive”. The AC50 [7] was 40.3 µM (active) and 42 µM (active), the AC50 [8] was 44.9 µM (active) and 39.7 µM (active) and the outcome [9] was “inactive”.

With `O=C(O)C(F)(F)OC(F)(F)C(F)(F)OC(F)(F)C(F)(F)OC(F)(F)C(F)(F)C(F)(F)C(F)(F)F` the AC50 [1] was 5.94 µM (active) and 4.69 µM (active), the outcome [2] was “inactive” and the AC50 [3] was 8.5 µM (active) and 8.66 µM (active). The AC50 [4] was 19.7 µM (active) and 17.2 µM (active), the AC50 (CD40, CD40 (gene 958)) was 42.4 µM (active) and 40.9 µM (active) and the AC50 [5] was 7.91 µM (active) and 7.94 µM (active). For the same molecule, the AC50 [6] was 44.1 µM (active) and 22.4 µM (active), the AC50 [7] was 40.8 µM (active) and 31.9 µM (active) and the AC50 [8] was 53.4 µM (active) and 51.8 µM (active). For the same molecule, the outcome [9] was “inactive”.

For `O=P(O)(O)CCC(F)(F)C(F)(F)C(F)(F)C(F)(F)C(F)(F)C(F)(F)C(F)(F)C(F)(F)F`, the outcome [1] was “inactive”, the outcome [2] was “inactive” and the outcome [3] was “inactive”. For the same molecule, the AC50 [4] was 25.7 µM (active), the outcome [4] was “inactive” and the outcome (CD40, CD40 (gene 958)) was “inactive”. The outcome [5] was “inactive”, the outcome [6] was “inactive” and the AC50 [7] was 37.8 µM (active) and 34.5 µM (active). For the same molecule, the outcome [8] was “inactive” and the outcome [9] was “inactive”.

For `Oc1ccc(Cc2ccccc2O)cc1`, the outcome [1] was “inactive”, the outcome [2] was “inactive” and the outcome [3] was “inactive”. For the same molecule, the outcome [4] was “inactive” and the outcome [5] was “inactive”.

In the case of `O=P(O)(O)CCC(F)(F)C(F)(F)C(F)(F)C(F)(F)C(F)(F)C(F)(F)F`, the outcome [1] is reported as “inactive”, the outcome [2] is reported as “inactive” and the outcome [3] is reported as “inactive”. The outcome [4] was “inactive”, the outcome (CD40, CD40 (gene 958)) was “inactive” and the outcome [5] was “inactive”. The outcome [6] was “inactive”, the outcome [7] was “inactive” and the outcome [8] was “inactive”. The outcome [9] was “inactive”.

In the case of `O=S(=O)(O)C(F)(F)C(F)(F)C(F)(F)C(F)(F)C(F)(F)C(F)(F)C(F)(F)C(F)(F)C(F)(F)C(F)(F)F`, the AC50 [1] is reported as 9.67 µM (active) and 13.3 µM (active), the outcome [2] is reported as “inactive” and the AC50 [3] is reported as 10300 nM (active). The outcome [3] was “inactive”, the outcome [4] was “inactive” and the AC50 (CD40, CD40 (gene 958)) was 10.6 µM (active) and 6.06 µM (active). The outcome [5] was “inactive”, the outcome [6] was “inactive” and the outcome [7] was “inactive”. For the same molecule, the outcome [8] was “inactive” and the outcome [9] was “inactive”.

For `O=C(O)CCC(F)(F)C(F)(F)C(F)(F)C(F)(F)C(F)(F)C(F)(F)F`, the outcome [1] was “inactive”, the outcome [2] was “inactive” and the outcome [3] was “inactive”. For the same molecule, the outcome [4] was “inactive”, the outcome (CD40, CD40 (gene 958)) was “inactive” and the outcome [5] was “inactive”. For the same molecule, the AC50 [6] was 5.95 µM (active) and 16.4 µM (active) and 20.5 µM (active), the outcome [7] was “inactive” and the outcome [8] was “inactive”. The outcome [9] was “inactive”.

From PubChem BioAssay (EPA / NIEHS)
